About 79,000 compounds went through this panel and 15% of them were active in at least one assay; those are over-represented in the sample as a whole. Values without a mark were called inactive. Calls of active or inactive are those of the source. Cut-off read from the data, not from the text of the source: active = growth inhibition above about 70%; inactive = the rest.
Assay: NCI Yeast Anticancer Drug Screen. Data for the rad50 strain (AID 155);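 note: 0% = growth of vehicle-only cultures of the same strain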
Conditions: S. cerevisiae rad50 strain growth inhibition; at 5.0 µM (retest, dose inferred, filed as 0.5); hits give high values
How it was run: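 Relative growth inhibition (compound vs vehicle) was measured in yeast with a defined repair-gene alteration.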

Row | SMILES | growth inhibition
1 | Cc1ccc2c(c1)CC1(C2)Cc2ccc(C)cc2C1=O (stereo unspecified) | 6%
2 | NC1=CC(=O)c2ccccc2C1=O | 18%
3 | CCCCC(CC(=O)O)c1ccc(Cl)cc1 (stereo unspecified) | -146%
4 | OCCOCCO[P+]1(OCCOCCO)n2c3ccc2C(c2ccccc2)=C2C=CC(=N2)C(c2ccccc2)=c2ccc(n21)=C(c1ccccc1)C1=NC(=C3c2ccccc2)C=C1 | 99% (active)
5 | Clc1ccc2[nH]c(-c3ccccc3)c(-c3ccccn3)c2c1 | 81% (active)
6 | COc1cc(NS(C)(=O)=O)ccc1Nc1c2ccccc2nc2ccccc12 | 67%
7 | COC1/C=C/OC2(C)Oc3c(C)c(O)c4c(c3C2=O)C(=O)C=C(NC(=O)/C(C)=C\C=C\C(C)C(OC=O)C(C)C(O)C(C)C(OC(C)=O)C1C)C4=O (stereo unspecified) | -15%
8 | COc1ccc(CN(C)c2c(C)ccc3ccccc23)cc1 | 10%
9 | CCOC(=O)c1c(-c2ccccc2)csc1NC(=O)CBr | 22%
10 | Nc1nc2nc(I)[nH]c2c(=O)[nH]1 | -4%
11 | CC(CN(CC(=O)O)CC(=O)O)N(CC(=O)O)CC(=O)O.[Cl][Pd][Cl] (stereo unspecified) | 27%
12 | COC(=O)c1nc(=S)[nH]c(C(=O)OC)c1C(=O)c1ccc2ccccc2c1 | 26%
13 | O=C(Nc1ccccc1)OCCc1ccc(Br)cc1 | -10%
14 | O=C(CCN1CCCCC1)/C(=C\c1ccc(Cl)cc1)c1ccccc1 | 5%
15 | FC(F)(F)c1nc(S)cc(=S)[nH]1 | 1%
16 | CCCCC(=O)N/N=C/c1ccc([N+](=O)[O-])s1 | 9%
